In the supplement of paper PMC10849652:
Targets with a hit are over-represented here; the source holds about 7,900 in all. About 0.6% of all pairs of compound and target were hits. Values without a mark were called inactive.

compound: C1=CC=C(C=C1)[C@H](COC2=CC3=C(C=C2)NC(=O)N3)NC(=O)C4=CC=CN(C4=O)CC5=CC(=C(C=C5)F)F; test: log2 fold change, soluble protein after heating vs DMSO (PISA); higher = thermal stabilisation; K562 cells, 10 uM, 30 min; active = over 0.2 and 3.5 SD of the protein, either way, in both replicates (recomputed)
Outline: (§1)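 For each measurement, 10 μM compound was applied for 30 min to K562 cells at 2×10^6 cells/mL. Aliquots were heated for 3 min across 48°C-58°C, pooled, and extracted in PBS with 0.5% NP-40 at 4°C; the supernatant after 21,000xg for 90 min was soluble protein. This was quantified by TMTpro 16plex LC-MS/MS with channel sums equalised, and thermal stability was reported relative to control samples from duplicates, on a log2 fold-change scale.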

Sequence of UniProt Q15059 (Q15059 whole entry, looked up): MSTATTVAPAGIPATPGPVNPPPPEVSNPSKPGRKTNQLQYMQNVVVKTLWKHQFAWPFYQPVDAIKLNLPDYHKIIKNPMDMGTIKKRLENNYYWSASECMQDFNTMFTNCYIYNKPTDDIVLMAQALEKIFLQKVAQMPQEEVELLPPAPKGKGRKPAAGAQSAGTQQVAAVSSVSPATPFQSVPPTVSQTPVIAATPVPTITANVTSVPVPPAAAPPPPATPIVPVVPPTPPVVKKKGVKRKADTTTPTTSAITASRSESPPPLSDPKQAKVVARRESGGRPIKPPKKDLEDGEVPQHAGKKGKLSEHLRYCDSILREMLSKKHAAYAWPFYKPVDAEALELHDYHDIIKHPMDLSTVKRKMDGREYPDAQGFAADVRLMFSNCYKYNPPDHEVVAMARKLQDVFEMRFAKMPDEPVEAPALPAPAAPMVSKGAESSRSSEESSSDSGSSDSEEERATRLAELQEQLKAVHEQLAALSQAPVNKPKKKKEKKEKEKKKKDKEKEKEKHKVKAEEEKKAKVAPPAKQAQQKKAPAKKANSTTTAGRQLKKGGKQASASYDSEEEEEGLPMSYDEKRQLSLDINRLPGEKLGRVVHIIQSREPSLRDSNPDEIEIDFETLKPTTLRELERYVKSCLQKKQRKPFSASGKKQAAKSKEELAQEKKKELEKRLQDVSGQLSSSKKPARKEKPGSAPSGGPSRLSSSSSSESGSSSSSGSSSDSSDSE
Sequence of UniProt Q8N6S5 (Q8N6S5 whole entry, looked up): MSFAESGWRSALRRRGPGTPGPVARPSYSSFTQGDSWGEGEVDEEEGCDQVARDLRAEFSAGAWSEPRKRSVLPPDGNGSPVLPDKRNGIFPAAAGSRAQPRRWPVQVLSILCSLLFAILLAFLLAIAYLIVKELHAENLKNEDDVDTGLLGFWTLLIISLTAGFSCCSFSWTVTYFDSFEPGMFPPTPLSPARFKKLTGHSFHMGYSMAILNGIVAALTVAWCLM
Sequence of UniProt P42025 (P42025 whole entry, looked up): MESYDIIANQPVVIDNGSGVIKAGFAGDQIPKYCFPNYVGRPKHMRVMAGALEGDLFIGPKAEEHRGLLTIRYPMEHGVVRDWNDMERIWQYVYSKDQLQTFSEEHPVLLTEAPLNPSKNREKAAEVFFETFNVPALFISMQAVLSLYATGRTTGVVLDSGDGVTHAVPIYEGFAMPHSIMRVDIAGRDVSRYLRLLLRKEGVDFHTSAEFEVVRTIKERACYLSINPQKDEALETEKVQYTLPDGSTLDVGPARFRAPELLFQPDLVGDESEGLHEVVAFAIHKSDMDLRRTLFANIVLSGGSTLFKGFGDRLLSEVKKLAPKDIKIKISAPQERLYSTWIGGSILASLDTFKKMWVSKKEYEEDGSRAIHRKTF
Sequence of UniProt P30837 (P30837 whole entry, looked up): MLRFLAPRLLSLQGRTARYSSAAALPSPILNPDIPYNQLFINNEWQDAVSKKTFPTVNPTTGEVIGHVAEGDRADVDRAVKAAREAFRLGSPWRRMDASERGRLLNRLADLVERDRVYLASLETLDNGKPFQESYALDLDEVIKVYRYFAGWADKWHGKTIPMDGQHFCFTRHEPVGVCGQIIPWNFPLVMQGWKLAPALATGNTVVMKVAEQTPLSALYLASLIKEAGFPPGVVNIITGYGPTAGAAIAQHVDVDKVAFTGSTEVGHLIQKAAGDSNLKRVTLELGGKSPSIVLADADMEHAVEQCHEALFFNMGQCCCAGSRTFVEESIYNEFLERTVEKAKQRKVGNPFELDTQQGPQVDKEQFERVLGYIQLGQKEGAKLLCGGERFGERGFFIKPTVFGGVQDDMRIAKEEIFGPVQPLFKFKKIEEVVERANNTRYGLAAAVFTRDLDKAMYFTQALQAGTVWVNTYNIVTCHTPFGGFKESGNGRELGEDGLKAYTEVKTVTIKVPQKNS
Sequence of UniProt Q6P6C2 (Q6P6C2 whole entry, looked up): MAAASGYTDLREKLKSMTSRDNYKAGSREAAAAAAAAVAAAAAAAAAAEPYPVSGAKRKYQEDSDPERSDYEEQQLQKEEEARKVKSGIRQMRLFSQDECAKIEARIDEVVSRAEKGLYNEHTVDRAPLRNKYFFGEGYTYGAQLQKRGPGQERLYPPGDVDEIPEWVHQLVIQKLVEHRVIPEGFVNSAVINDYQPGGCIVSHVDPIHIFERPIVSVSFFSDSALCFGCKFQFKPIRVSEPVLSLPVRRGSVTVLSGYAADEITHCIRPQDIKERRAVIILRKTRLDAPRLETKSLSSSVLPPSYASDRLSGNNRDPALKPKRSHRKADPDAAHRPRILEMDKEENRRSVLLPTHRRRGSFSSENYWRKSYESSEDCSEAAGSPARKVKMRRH
Sequence of UniProt Q9P287 (Q9P287 whole entry, looked up): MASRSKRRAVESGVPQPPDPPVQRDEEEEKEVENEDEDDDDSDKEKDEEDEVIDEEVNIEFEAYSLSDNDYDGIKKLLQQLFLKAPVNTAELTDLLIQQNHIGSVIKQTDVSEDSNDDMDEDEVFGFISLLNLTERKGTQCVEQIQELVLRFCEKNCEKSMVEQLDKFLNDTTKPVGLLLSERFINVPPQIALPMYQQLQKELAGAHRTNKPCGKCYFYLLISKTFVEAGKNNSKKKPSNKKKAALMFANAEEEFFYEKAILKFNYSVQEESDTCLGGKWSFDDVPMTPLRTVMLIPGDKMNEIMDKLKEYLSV
Sequence of UniProt Q15904 (Q15904 whole entry, looked up): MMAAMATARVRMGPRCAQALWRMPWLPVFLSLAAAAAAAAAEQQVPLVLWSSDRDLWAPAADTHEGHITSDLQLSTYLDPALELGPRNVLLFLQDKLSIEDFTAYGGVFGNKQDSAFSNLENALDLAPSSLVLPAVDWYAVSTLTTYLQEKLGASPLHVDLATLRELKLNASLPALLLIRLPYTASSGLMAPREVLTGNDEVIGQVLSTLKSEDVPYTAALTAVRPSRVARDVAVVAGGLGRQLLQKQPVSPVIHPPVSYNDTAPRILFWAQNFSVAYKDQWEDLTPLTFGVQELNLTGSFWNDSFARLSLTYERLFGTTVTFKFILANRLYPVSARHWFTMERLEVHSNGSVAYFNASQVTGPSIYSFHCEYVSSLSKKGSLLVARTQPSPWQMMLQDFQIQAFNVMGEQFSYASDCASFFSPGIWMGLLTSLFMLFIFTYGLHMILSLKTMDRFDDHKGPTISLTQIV
Sequence of UniProt Q9Y673 (Q9Y673 whole entry, looked up): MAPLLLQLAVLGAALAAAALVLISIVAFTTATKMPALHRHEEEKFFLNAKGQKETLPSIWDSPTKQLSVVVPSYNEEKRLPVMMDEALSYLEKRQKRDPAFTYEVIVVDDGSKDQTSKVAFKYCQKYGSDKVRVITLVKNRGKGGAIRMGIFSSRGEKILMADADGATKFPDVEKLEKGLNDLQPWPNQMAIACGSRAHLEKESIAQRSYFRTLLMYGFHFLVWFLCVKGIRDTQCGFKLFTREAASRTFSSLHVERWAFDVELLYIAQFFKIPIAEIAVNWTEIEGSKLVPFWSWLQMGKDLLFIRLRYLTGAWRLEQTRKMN
Sequence of UniProt Q06481 (Q06481 whole entry, looked up): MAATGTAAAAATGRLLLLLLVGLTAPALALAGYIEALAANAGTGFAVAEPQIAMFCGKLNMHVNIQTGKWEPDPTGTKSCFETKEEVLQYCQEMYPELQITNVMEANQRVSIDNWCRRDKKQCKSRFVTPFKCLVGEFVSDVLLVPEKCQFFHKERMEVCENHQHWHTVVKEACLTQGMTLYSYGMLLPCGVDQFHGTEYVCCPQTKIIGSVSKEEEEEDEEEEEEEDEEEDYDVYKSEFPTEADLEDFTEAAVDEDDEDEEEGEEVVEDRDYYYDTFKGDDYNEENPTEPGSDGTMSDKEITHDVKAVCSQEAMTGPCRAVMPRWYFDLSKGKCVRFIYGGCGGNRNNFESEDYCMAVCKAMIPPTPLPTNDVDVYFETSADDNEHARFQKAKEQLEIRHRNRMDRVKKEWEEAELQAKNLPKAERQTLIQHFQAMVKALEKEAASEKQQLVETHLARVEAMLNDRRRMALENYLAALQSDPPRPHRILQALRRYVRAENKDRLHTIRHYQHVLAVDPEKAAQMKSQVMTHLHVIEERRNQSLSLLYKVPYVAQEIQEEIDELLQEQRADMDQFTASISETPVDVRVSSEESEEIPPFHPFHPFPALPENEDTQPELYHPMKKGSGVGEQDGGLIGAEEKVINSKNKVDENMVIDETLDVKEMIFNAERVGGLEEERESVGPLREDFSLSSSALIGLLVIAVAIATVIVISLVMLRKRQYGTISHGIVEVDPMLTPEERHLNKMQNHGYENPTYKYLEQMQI
Sequence of UniProt P42330 (P42330 whole entry, looked up): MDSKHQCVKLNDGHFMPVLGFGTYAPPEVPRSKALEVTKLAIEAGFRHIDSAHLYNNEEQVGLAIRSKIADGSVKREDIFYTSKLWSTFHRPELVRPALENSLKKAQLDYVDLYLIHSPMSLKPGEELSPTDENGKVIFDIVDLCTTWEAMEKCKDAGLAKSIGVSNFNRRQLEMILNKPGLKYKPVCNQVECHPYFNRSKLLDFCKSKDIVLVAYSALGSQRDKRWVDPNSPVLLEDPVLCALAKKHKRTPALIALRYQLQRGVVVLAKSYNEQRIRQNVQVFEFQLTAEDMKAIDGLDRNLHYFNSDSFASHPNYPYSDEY
Sequence of UniProt Q92685 (Q92685 whole entry, looked up): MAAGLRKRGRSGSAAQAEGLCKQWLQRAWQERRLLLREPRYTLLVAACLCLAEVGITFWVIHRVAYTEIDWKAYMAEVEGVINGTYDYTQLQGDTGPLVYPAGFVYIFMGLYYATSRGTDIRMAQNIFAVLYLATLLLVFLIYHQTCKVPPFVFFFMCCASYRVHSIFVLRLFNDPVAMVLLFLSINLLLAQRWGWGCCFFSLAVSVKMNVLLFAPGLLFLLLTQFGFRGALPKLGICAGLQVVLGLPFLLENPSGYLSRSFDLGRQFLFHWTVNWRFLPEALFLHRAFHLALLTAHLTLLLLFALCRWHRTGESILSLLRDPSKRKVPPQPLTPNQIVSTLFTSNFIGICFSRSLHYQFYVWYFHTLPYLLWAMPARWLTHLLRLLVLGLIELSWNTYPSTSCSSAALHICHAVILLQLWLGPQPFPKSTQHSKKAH

Question: How did the log2 fold change turn out when ACSL4 (UniProt O60488) was run?
Answer: -0.08

Question: Which log2 fold change does the source give for ALG3 (UniProt Q92685) here?
Answer: -0.061

Question: ACSF3 (UniProt Q4G176) was tested. Which log2 fold change did it give?
Answer: 0.037

Question: For ARFRP1 (UniProt Q13795), which log2 fold change is on record?
Answer: 0

Question: How did the log2 fold change turn out when AKR1C3 (UniProt P42330) was run?
Answer: 0.155

Question: How did the log2 fold change turn out when ALDH18A1 (UniProt P54886) was run?
Answer: -0.107

Question: For ALKBH5 (UniProt Q6P6C2), which log2 fold change is on record?
Answer: 0.065

Question: How did the log2 fold change turn out when ARL6IP4 (UniProt Q66PJ3) was run?
Answer: 0.036

Question: ATP6V0A1 (UniProt Q93050) was tested. Which log2 fold change did it give?
Answer: 0.281

Question: For AKAP8L (UniProt Q9ULX6), which log2 fold change is on record?
Answer: -0.011

Question: Which log2 fold change does the source give for APLP2 (UniProt Q06481) here?
Answer: 0.003

Question: For ATP6AP1 (UniProt Q15904), which log2 fold change is on record?
Answer: 0.014

Question: How did the log2 fold change turn out when ARL6IP6 (UniProt Q8N6S5) was run?
Answer: -0.003

Question: With ARHGAP25 isoform 4 (UniProt P42331) as the target, how does the log2 fold change read?
Answer: -0.181

Question: How did the log2 fold change turn out when ATP5IF1 (UniProt Q9UII2) was run?
Answer: 0.016

Question: With BTAF1 (UniProt O14981) as the target, how does the log2 fold change read?
Answer: 0.051

Question: For ALDH1B1 (UniProt P30837), which log2 fold change is on record?
Answer: 0.037

Question: Which log2 fold change does the source give for ARL1 (UniProt P40616) here?
Answer: -0.084

Question: ALG5 (UniProt Q9Y673) was tested. Which log2 fold change did it give?
Answer: -0.037

Question: For ACTR1B (UniProt P42025), which log2 fold change is on record?
Answer: -0.049

Question: How did the log2 fold change turn out when ADD2 isoform 9 (UniProt P35612) was run?
Answer: 0.02

Question: For ARFIP1 isoform 2 (UniProt P53367), which log2 fold change is on record?
Answer: 0.009

Question: With ACO2 (UniProt Q99798) as the target, how does the log2 fold change read?
Answer: 0

Question: With ASH2L (UniProt Q9UBL3) as the target, how does the log2 fold change read?
Answer: 0.016

Question: How did the log2 fold change turn out when ATL2 (UniProt Q8NHH9) was run?
Answer: -0.019

Question: For ATAD3B (UniProt Q5T9A4), which log2 fold change is on record?
Answer: -0.02

Question: Which log2 fold change does the source give for BCAP29 isoform 2 (UniProt Q9UHQ4) here?
Answer: -0.017

Question: For ANAPC2 (UniProt Q9UJX6), which log2 fold change is on record?
Answer: -0.017

Question: For ALDH2 (UniProt P05091), which log2 fold change is on record?
Answer: 0.009

Question: For BRD3 (UniProt Q15059), which log2 fold change is on record?
Answer: 0.002

Question: ADD2 (UniProt P35612) was tested. Which log2 fold change did it give?
Answer: 0.005

Question: For ATG9A (UniProt Q7Z3C6), which log2 fold change is on record?
Answer: 0.018

Question: Which log2 fold change does the source give for BCCIP isoform 2 (UniProt Q9P287) here?
Answer: -0.031

Question: AAR2 (UniProt Q9Y312) was tested. Which log2 fold change did it give?
Answer: 0.024

Question: Which log2 fold change does the source give for ATXN7L3 isoform 2 (UniProt Q14CW9) here?
Answer: -0.156

Question: With ARL4A (UniProt P40617) as the target, how does the log2 fold change read?
Answer: -0.027

compound: CC1=C(SC2=C1C(=N[C@H](C3=NN=C(N32)C)CC(=O)N)C4=CC=C(C=C4)Cl)C; test: as above
Outline: as §1

Question: ACSL4 (UniProt O60488) was tested. Which log2 fold change did it give?
Answer: 0.1

Question: ALG3 (UniProt Q92685) was tested. Which log2 fold change did it give?
Answer: 0.019

Question: With ACSF3 (UniProt Q4G176) as the target, how does the log2 fold change read?
Answer: 0.086

Question: For ARFRP1 (UniProt Q13795), which log2 fold change is on record?
Answer: -0.066

Question: Which log2 fold change does the source give for AKR1C3 (UniProt P42330) here?
Answer: 0.049

Question: ALDH18A1 (UniProt P54886) was tested. Which log2 fold change did it give?
Answer: -0.038

Question: For ALKBH5 (UniProt Q6P6C2), which log2 fold change is on record?
Answer: -0.002

Question: For ARL6IP4 (UniProt Q66PJ3), which log2 fold change is on record?
Answer: 0.027

Question: Which log2 fold change does the source give for AKAP8L (UniProt Q9ULX6) here?
Answer: -0.186

Question: With APLP2 (UniProt Q06481) as the target, how does the log2 fold change read?
Answer: -0.003

Question: Which log2 fold change does the source give for ATP6AP1 (UniProt Q15904) here?
Answer: -0.069

Question: ARL6IP6 (UniProt Q8N6S5) was tested. Which log2 fold change did it give?
Answer: 0.113

Question: How did the log2 fold change turn out when ARHGAP25 isoform 4 (UniProt P42331) was run?
Answer: -0.171

Question: ATP5IF1 (UniProt Q9UII2) was tested. Which log2 fold change did it give?
Answer: -0.087

Question: Which log2 fold change does the source give for BTAF1 (UniProt O14981) here?
Answer: -0.003

Question: Which log2 fold change does the source give for ALDH1B1 (UniProt P30837) here?
Answer: 0.064

Question: How did the log2 fold change turn out when ARL1 (UniProt P40616) was run?
Answer: 0.057

Question: How did the log2 fold change turn out when ALG5 (UniProt Q9Y673) was run?
Answer: 0.1

Question: Which log2 fold change does the source give for ACTR1B (UniProt P42025) here?
Answer: 0.105

Question: Which log2 fold change does the source give for ACO2 (UniProt Q99798) here?
Answer: 0.067

Question: ASH2L (UniProt Q9UBL3) was tested. Which log2 fold change did it give?
Answer: -0.013

Question: Which log2 fold change does the source give for ATL2 (UniProt Q8NHH9) here?
Answer: 0.05

Question: With ATAD3B (UniProt Q5T9A4) as the target, how does the log2 fold change read?
Answer: -0.023

Question: Which log2 fold change does the source give for BCAP29 isoform 2 (UniProt Q9UHQ4) here?
Answer: 0.029

Question: ANAPC2 (UniProt Q9UJX6) was tested. Which log2 fold change did it give?
Answer: 0.016

Question: ALDH2 (UniProt P05091) was tested. Which log2 fold change did it give?
Answer: 0.065

Question: How did the log2 fold change turn out when BRD3 (UniProt Q15059) was run?
Answer: 1.9 (active)

Question: For ADD2 (UniProt P35612), which log2 fold change is on record?
Answer: 0.044

Question: With ATG9A (UniProt Q7Z3C6) as the target, how does the log2 fold change read?
Answer: 0.014

Question: BCCIP isoform 2 (UniProt Q9P287) was tested. Which log2 fold change did it give?
Answer: 0.002

Question: Which log2 fold change does the source give for AAR2 (UniProt Q9Y312) here?
Answer: 0.08

compound: CC1=C2C(=CC=C1)N=C(N(C2=O)C3=CC=CC=C3C)CN4C=NC5=C(N=CN=C54)N; test: as above
Outline: as §1

Question: With ACSL4 (UniProt O60488) as the target, how does the log2 fold change read?
Answer: 0.132

Question: How did the log2 fold change turn out when ALG3 (UniProt Q92685) was run?
Answer: 0.072

Question: ACSF3 (UniProt Q4G176) was tested. Which log2 fold change did it give?
Answer: 0.12

Question: With ARFRP1 (UniProt Q13795) as the target, how does the log2 fold change read?
Answer: -0.03

Question: With AKR1C3 (UniProt P42330) as the target, how does the log2 fold change read?
Answer: 0.132

Question: With ALDH18A1 (UniProt P54886) as the target, how does the log2 fold change read?
Answer: 0.028

Question: How did the log2 fold change turn out when ALKBH5 (UniProt Q6P6C2) was run?
Answer: 0.085

Question: ARL6IP4 (UniProt Q66PJ3) was tested. Which log2 fold change did it give?
Answer: 0.009

Question: Which log2 fold change does the source give for AKAP8L (UniProt Q9ULX6) here?
Answer: 0.054

Question: How did the log2 fold change turn out when APLP2 (UniProt Q06481) was run?
Answer: 0

Question: With ATP6AP1 (UniProt Q15904) as the target, how does the log2 fold change read?
Answer: -0.009

Question: Which log2 fold change does the source give for ARL6IP6 (UniProt Q8N6S5) here?
Answer: 0.08

Question: Which log2 fold change does the source give for ARHGAP25 isoform 4 (UniProt P42331) here?
Answer: -0.173

Question: ATP5IF1 (UniProt Q9UII2) was tested. Which log2 fold change did it give?
Answer: -0.031

Question: BTAF1 (UniProt O14981) was tested. Which log2 fold change did it give?
Answer: 0.124

Question: Which log2 fold change does the source give for ALDH1B1 (UniProt P30837) here?
Answer: 0.013

Question: With ARL1 (UniProt P40616) as the target, how does the log2 fold change read?
Answer: 0.079

Question: Which log2 fold change does the source give for ALG5 (UniProt Q9Y673) here?
Answer: 0.082

Question: Which log2 fold change does the source give for ACTR1B (UniProt P42025) here?
Answer: 0.034

Question: ACO2 (UniProt Q99798) was tested. Which log2 fold change did it give?
Answer: 0.044

Question: How did the log2 fold change turn out when ASH2L (UniProt Q9UBL3) was run?
Answer: 0.081

Question: ATL2 (UniProt Q8NHH9) was tested. Which log2 fold change did it give?
Answer: 0.091

Question: How did the log2 fold change turn out when ATAD3B (UniProt Q5T9A4) was run?
Answer: -0.055

Question: How did the log2 fold change turn out when BCAP29 isoform 2 (UniProt Q9UHQ4) was run?
Answer: 0.035

Question: For ANAPC2 (UniProt Q9UJX6), which log2 fold change is on record?
Answer: -0.005

Question: How did the log2 fold change turn out when ALDH2 (UniProt P05091) was run?
Answer: 0.032

Question: BRD3 (UniProt Q15059) was tested. Which log2 fold change did it give?
Answer: 0

Question: For ADD2 (UniProt P35612), which log2 fold change is on record?
Answer: 0.014

Question: For ATG9A (UniProt Q7Z3C6), which log2 fold change is on record?
Answer: 0.021

Question: With BCCIP isoform 2 (UniProt Q9P287) as the target, how does the log2 fold change read?
Answer: -0.001

Question: With AAR2 (UniProt Q9Y312) as the target, how does the log2 fold change read?
Answer: -0.053
